# Rows were chosen to be rich in hits. Some 2.9% of all compounds tested hit in one or more screens of this group.
# N-glyco inh = N-linked glycosylation inhibition | D54 ERlucT glycosylation luciferase reporter, 24 h; percent of 100 nM tunicamycin response | actives 0.23% (n = 360,000) | AID 588692 | reporter increase, % at 12.5 µM;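 active means mean luciferase reporter signal, scaled so untreated is 0 and the glycosylation-blocking control 100, at or above a set limit in every replicate; inconclusive means mean reaches the limit but not every replicate does; inactive means mean below the limit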;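 further: luciferase carries N-glycosylation sites so blocking glycosylation raises the light; 0% = median of neutral control wells and 100% = median of 100 nM tunicamycin wells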
# esBAF inh = inhibitors of esBAF chromatin remodeling in mouse ES cells; Bmi1-luciferase knock-in reporter, 24 h; 100% = twice the neutral-well signal; reporter increase, % at 12.5 µM; actives 2% (n = 350,000); AID 602393; in the data active means activation above about 40%; inconclusive means no clear call, values can overlap the other calls;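 further: 0% = median of the plate's neutral control wells and 100% = double that signal; a rise in the Bmi1 reporter signal indicates esBAF inhibition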
# Wnt act = activates Wnt/beta-catenin signaling in a reporter cell assay. actives 1.2% (n = 300,000). activation, % at 9.35 µM. activator, plate reader; in the data active means activation above about 30%, passing the limit was not always enough; inconclusive means no clear call, values can overlap the other calls;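 further: 0% = neutral control wells and 100% = positive control wells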
# Vif imaging = HIV Vif inhibition. HEK293T cells, Vif self-association by quenched fluorescence, imaging, 24 h. inhibition, % at 7.49 µM. actives 0.35% (n = 340,000). AID 602346; in the data active means inhibition above about 50%, passing the limit was not always enough; inconclusive means no clear call, values can overlap the other calls; inactive means below about 31%
# MITF act = increases MITF-driven TRPM1 promoter luciferase signal; SK-MEL-5 TRPM1-promoter luciferase, 24 h; % of positive control, neutral wells = 0; activation, % at 12.5 µM; actives 0.75% (n = 300,000); AID 588334;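 active means mean activation of at least 80% with every replicate also reaching 80%; inconclusive means mean reaches 80% but some replicate falls short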;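 further: 0% = neutral control wells and 100% = parthenolide positive control wells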
# PvdQ inh = P. aeruginosa PvdQ acylase inhibition; purified PvdQ acylase, fluorescence plate reader; inhibition, % at 10 µM; actives 0.063% (n = 340,000); in the data active means inhibition above about 30%, passing the limit was not always enough; inconclusive means no clear call, values can overlap the other calls;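 further: 0% = vehicle neutral wells and 100% = reference inhibitor wells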
# * = called active by the depositor; u = inconclusive; x = not tested or not shown.
SMILES,N-glyco inh,esBAF inh,Wnt act,Vif imaging,MITF act,PvdQ inh
CCCCC#Cc1cncc(C(=O)NN)c1,0,-5,-1,-7,-3,-10
CCCNC(=O)N1C[C@H]2[C@@H](c3ccccc31)[C@H](CO)N2Cc1cc(F)ccc1F,x,-5,x,x,x,x
Cc1ccc(-c2noc(-c3ccccc3C(=O)N3CCOCC3)n2)cc1,-1,8,0,x,-12,5
CCC(=O)Nc1cccc(-c2ccc(N3CCC(C)CC3)nn2)c1,-21,-58,27,-2,7,11
CSc1ccccc1NC(=O)c1cc(-c2cccs2)on1,1,32,19,-4,26,-6
COc1ccc(NC(=O)c2ccc3[nH]c(C)c(C)c3c2)cc1,-4,58*,16,-19,88*,-12
Cc1ccc(OCC(=O)O)c(-n2nc3ccccc3n2)c1,0,-6,x,3,1,2
COc1ccc(-c2ccc(C(=S)N3CCN(C(C)=O)CC3)o2)cc1,0,3,-2,-4,11,-14
CCC(c1ccccc1)c1nc(-c2ccccn2)no1 (stereo unspecified),-3,47*,x,4,25,-11
COCC(=O)N1[C@@H]2CN(C(=O)c3ccccc3)c3ccccc3[C@@H]2[C@@H]1CO,x,-3,x,x,x,x
COc1cccc(C(=O)O/N=C(\N)c2ccc([N+](=O)[O-])cc2)c1,7,55*,x,x,15,-15
CC(C)(C)C(=O)NNC(=O)c1cc2sccc2s1,1,x,41*,-4,-4,22
COc1cc2c(cc1OC)C(c1cccs1)N(C(=O)c1cccnc1)CC2 (stereo unspecified),80*,-9,-11,x,-24,-20
O=C(N[C@H]1CC[C@@H](CCNS(=O)(=O)c2ccc(Cl)cc2)O[C@@H]1CO)c1cnccn1,x,10,x,x,x,x
CO[C@H]1CN(C)C(=O)c2ccc(NC(=O)C3CCCC3)cc2OC[C@@H](C)N(C(=O)CC2CC2)C[C@@H]1C,x,-2,x,x,x,x
O=[N+]([O-])c1ccc(NN=Cc2ccc3c(c2)OCO3)nc1,-8,93*,-3,-5,78,-4
COCCNC(=O)C[C@H]1C[C@H]2c3cc(N(C)C)ccc3O[C@H]2[C@@H](CO)O1,x,1,x,x,x,x
C[C@H](CO)N1C[C@H](C)[C@H](CN(C)S(=O)(=O)c2cn(C)cn2)Oc2ccc(NC(=O)c3ccncc3)cc2C1=O,x,1,x,x,x,x
CCC(=O)Nc1ccc(-c2ccc(N3CCC(C)CC3)nn2)cc1,-3,48*,x,u,89*,-14
COc1ccccc1CNC(=O)C[C@H]1CC[C@@H]2[C@H](COC[C@H](O)CN2C(=O)Nc2ccc(Cl)cc2)O1,x,43*,x,x,x,x
C[C@H]1CN([C@@H](C)CO)C(=O)c2cccc(NC(=O)Nc3ccc(F)cc3)c2O[C@@H]1CN(C)CC1CC1,x,3,x,x,x,x
O=C(c1nnc(-c2ccncc2)o1)c1ccccc1Cl,1,2,35*,5,-1,-7
O=c1[nH]c(CSc2nc3ccccc3s2)nc2ccccc12,-1,47*,28,-14,30,-14
C[C@@H]1CN([C@H](C)CO)C(=O)Cc2cc(NC(=O)Nc3cccc4ccccc34)ccc2O[C@H]1CN(C)C(=O)Nc1ccc(F)cc1,x,4,x,x,x,x
C[C@H]1CN([C@@H](C)CO)C(=O)c2cccc(NC(=O)Nc3cccc4ccccc34)c2O[C@@H]1CN(C)C(=O)Nc1ccc2c(c1)OCO2,x,1,x,x,x,x
SMILES,N-glyco inh,esBAF inh,Wnt act,Vif imaging,MITF act,PvdQ inh
Cc1ccc(S(=O)(=O)Nc2ccc3c(c2)C(=O)N([C@H](C)CO)C[C@H](C)[C@@H](CN(C)C(=O)Nc2c(C)noc2C)O3)cc1,x,-2,x,x,x,x
CC(=O)N(C)C[C@@H]1Oc2ncc(C#Cc3cccc(F)c3)cc2C(=O)N([C@@H](C)CO)C[C@@H]1C,x,1,x,x,x,x
Cc1ccc2[nH]c(-c3cccc(N)c3)cc2c1,-5,39,82*,4,70,-10
CCC(=O)N1[C@@H]2Cn3c(cccc3=O)[C@H]1[C@@H](C(=O)NCc1ccc(F)cc1)[C@@H]2CO,x,-4,x,x,x,x
C[C@H](CO)N1C[C@H](C)[C@@H](CN(C)C)Oc2ccc(NC(=O)C3CC3)cc2C1=O,x,-8,x,x,x,x
Nc1nc(CSc2ccccn2)nc(Nc2ccccc2)n1,-1,52*,43*,19,152*,-1
O=C(NCc1ccccc1)C1Cc2ccccc2CN1C(=O)c1ccco1 (stereo unspecified),-2,-3,-2,10,-1,-4
CN1CCc2c(sc3c2C(=O)NC(c2cccs2)N3)C1 (stereo unspecified),0,34,15,80*,40,7
COc1cccc2c1OC1(CCN(C(C)C)CC1)N1N=C(c3cccnc3)CC21 (stereo unspecified),-1,x,34*,2,x,-11
COc1ccc(-c2[nH]ncc2CNC(C)CCn2cccn2)cc1F (stereo unspecified),1,3,-2,-5,21,-7
O=C1CC(c2ccc3c(c2)OCCO3)Oc2ccc([N+](=O)[O-])cc21 (stereo unspecified),-18,14,-2,-8,12,-6
Cc1ccccc1NC(=O)C1Cc2ccccc2CN1C(=O)c1ccco1 (stereo unspecified),-2,55*,10,15,30,0
CCc1cccc(NC(=O)c2sc3nc4n(c(=O)c3c2C)CCC4)c1,1,63*,14,0,95*,-5
O=C(C[C@@H]1CC[C@H]2[C@@H](COC[C@H](O)CN2C(=O)Nc2cccc(F)c2)O1)NCc1ccccc1Cl,x,7,x,x,x,x
COc1nc(-c2ccccc2)ccc1-c1noc(-c2cccs2)n1,3,46*,x,7,31,-5
Cc1ccccc1S(=O)(=O)N1C[C@H](O)COC[C@@H]2O[C@H](CC(=O)N3CCC(Cc4ccccc4)CC3)CC[C@H]21,x,7,x,x,x,x
COc1ccc(/C=N/NC(=O)c2cccc(NC(=O)c3ccccc3Cl)c2)cc1,34*,7,-1,9,-9,-14
Nc1cc([N+](=O)[O-])ccc1OCc1ccccc1,-2,x,48*,-4,35,1
CCC(=O)N[C@@H]1CC[C@@H](CC(=O)OC)O[C@H]1CO,x,1,x,x,x,x
COC(=O)c1cccc(-n2c(C)cc(/C=C3\SC(=O)NC3=O)c2C)c1,1,45*,-3,-12,x,x
C[C@@H]1CCCCO[C@@H](CN(C)Cc2ccncc2)[C@H](C)CN([C@@H](C)CO)C(=O)c2cc(NC(=O)Nc3ccc4c(c3)OCO4)ccc2O1,x,62*,x,x,x,x
CN(C)c1ccc(/C=C2\SC(N3CCCCC3)=NC2=O)cc1,-12,-56,0,196*,-5,-1
Cc1ccc(-n2c(C)nc3oc4ccccc4c(=O)c3c2=O)cc1,0,56*,u,6,12,-4
NS(=O)(=O)c1ccc(CNC(=O)c2ccc(S(=O)(=O)C(F)F)cc2)cc1,-2,-5,36*,-16,4,-7
CCCCOc1ncnc2c1[nH]c1ccc(OCC)cc12,1,13,x,-6,28,-16
C[C@H]1CN([C@@H](C)CO)C(=O)c2cccc(NS(=O)(=O)c3cccs3)c2O[C@H]1CN(C)Cc1ccc(Cl)c(Cl)c1,x,3,x,x,x,x
